Data on 93 compounds can be found in PubChem BioAssay AID1817 (Sanford-Burnham Center for Chemical Genomics, 2009).

Where “and” joins values, the source holds several entries; their conditions need not be identical. Equal values may be shown once. Hit rate of the full screen: of about 290,000 compounds, about 50 (0.02%) were called active. The sample holds actives, similar compounds and a random draw of the others, so the mix is not that of the screen. Measured potencies and affinities stand elsewhere. Values without a mark were called inactive.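 The calls were made as follows: active = displacement of at least 50% at 20 µM, with a fluorescence ratio check between 0.3 and a set limit; inactive = the rest.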

The assay deals with E3 ubiquitin-protein ligase SIAH1 (Homo sapiens) (UniProt Q8IUQ4). Nature of the assay: Siah-1 peptide-binding antagonists, primary screen, biochemical, fluorescence polarization, rhodamine-plectin, uHTS (AID 1817).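 Also: plate controls were Siah plus tracer with DMSO for no effect and tracer alone without Siah for full effect.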 The note with it: Siah-1 / rhodamine-plectin peptide fluorescence polarization; at 20 µM; active compounds read high. On the technique in general: Fluorescence polarisation rises when a labelled molecule tumbles more slowly, as on binding a larger partner.
E3 ubiquitin-protein ligase SIAH1 (Homo sapiens), sequence (Q8IUQ4 whole entry, looked up): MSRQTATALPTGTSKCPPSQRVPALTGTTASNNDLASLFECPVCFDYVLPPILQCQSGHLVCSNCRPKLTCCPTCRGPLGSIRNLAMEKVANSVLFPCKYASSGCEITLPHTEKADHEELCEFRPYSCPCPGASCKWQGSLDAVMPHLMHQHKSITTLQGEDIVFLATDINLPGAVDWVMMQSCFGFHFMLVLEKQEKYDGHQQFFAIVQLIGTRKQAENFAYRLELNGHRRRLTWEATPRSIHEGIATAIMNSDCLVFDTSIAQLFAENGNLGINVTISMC
As to `O=C(Nc1ccc(S(=O)(=O)Nc2nccs2)cc1)/C(=C/c1ccccc1Cl)NC(=O)c1ccccc1`, the displacement was 54.4% (active).

On to `Cc1ccsc1/C=N/N=C/c1sccc1C`, for which the displacement was -9.3%.

On to `COC(=O)CCSc1nc(N2CCOCC2)c2c(c1C#N)CC(C)(C)OC2`, for which the displacement is 1.2%.

Turning to `C=CCn1c(SCCC)nc(O)cc1=O`, the displacement was 3%.

Consider `CCCCCCOc1ccc(N2C(=O)CC(N3CCN(CCN=CC4=C(O)CC(C)(C)CC4=O)CC3)C2=O)cc1` (stereo not drawn), for which the displacement was 1.8%.

Take `Cc1nc(N)sc1-c1csc(Nc2ccccc2)n1`: the displacement is 3.2%.

On to `CCCn1c(=O)c(C(=O)NCc2ccncc2)c(O)c2ccccc21`, for which the displacement was 8.4%.

On to `Cc1ccc(-n2ncc3c2CC(C)(C)CC3NC(=O)c2ccc[n+]([O-])c2)cc1` (stereo not drawn), for which the displacement is 4.8%.

On to `CCOC(=O)CNC(=S)N(Cc1cccs1)C1CCCC1`, for which the displacement is 0.7%.

Regarding `CCc1nnc(NC(=O)c2ccc(COc3ccccc3Cl)o2)s1`, the displacement is 5.6%.

For `C/C(=N\NC(=O)c1c(Cl)cnn1C)c1cccc(NC(=O)COc2ccccc2)c1`, the displacement was 0.3%.

With `CCN(CC)C(=O)c1ccc2c(c1[N+](=O)[O-])C(=O)c1ccccc1C2=O`, the displacement was 34.3%.

As to `COc1ccc(OCCn2c(N)nc3ccccc32)cc1`, the displacement was 3.4%.

For `CCc1nnc(NS(=O)(=O)c2ccc(NC(=S)NC(=O)/C=C/c3cccs3)cc2)s1`, the displacement was 15.5%.

As for `O=C(/C=C/c1ccc(OCCCF)cc1)NCc1ccc(Cl)cc1`, the displacement was 33.7%.

Regarding `Cn1c(Cl)c(/C=N/OC(=O)c2ccccc2Cl)c2ccccc21`, the displacement was -1.7%.

Turning to `CCCOc1ccc(C(=O)CCC(=O)OCC(=O)Nc2cc(C)on2)cc1`, the displacement was -2.7%.

For `C/C(=N\OC(=O)Nc1ccccc1)c1cnn(-c2cc(C(F)(F)F)cc(C)n2)c1C`, the displacement was 5.7%.

Regarding `O=C(NN1C(=O)C2C(C1=O)C1C=CC2C12CC2)c1ccncc1` (stereo not drawn), the displacement was 0.7%.

Turning to `Cc1ccc(NC(=O)Nc2cnccn2)cc1`, the displacement is -0.7%.

With `COc1ccc(-c2nc3c4ccccc4ccn3c2CN2CCOCC2)cc1OC`, the displacement is 13.8%.

Consider `C[C@@H](C[C@@H](O)[C@H](O)C(C)(C)O)[C@@H]1CC[C@]2(C)C3=CC[C@H]4C(C)(C)C(=O)CC[C@]4(C)[C@H]3CC[C@@]12C`, for which the displacement was 2.8%.

As for `CC(C)COC(=O)c1ccc2c(c1O)C(=O)c1ccccc1C2=O`, the displacement was 4.6%.

Turning to `COc1ccc(C2=[N+]([O-])C(C)(C)C(c3ccccc3)=N2)cc1`, the displacement is 6.6%.

`COc1cccc(CNC(=O)C2CCCN(S(=O)(=O)c3c(C)n[nH]c3C)C2)c1` (stereo not drawn): the displacement was -0.6%.

In the case of `O=C(CSCc1nc2scc(-c3cccs3)c2c(=O)[nH]1)Nc1ccccn1`, the displacement is -4.4%.

`CCCN1C(=O)/C(=C/c2c(NCCCOCC)nc3c(C)cccn3c2=O)SC1=S`: the displacement was -2.4%.

`O=C(NC(=S)Nc1ccc(S(=O)(=O)Nc2nccs2)cc1)c1ccccc1`: the displacement was -2.4%.

As to `CCc1nnc(NS(=O)(=O)c2ccc(NC(=S)NC(=O)/C=C/c3ccc(F)cc3)cc2)s1`, the displacement is 12.9%.

For `O=[N+]([O-])c1cc(Br)c(O)c(C=Nc2ccc(N3CCOCC3)cc2)c1`, the displacement was 41.8%.

In the case of `CC(=O)Nc1cccc(Oc2ncccc2[N+](=O)[O-])c1`, the displacement is -3%.

In the case of `Cc1c(C)n(C(=O)CSc2nc3ccccc3[nH]2)c2ccccc12`, the displacement is 51% (active).

On to `CCCc1nnc(NC(=O)C2CC(=O)N(CCc3ccc(F)cc3)C2)s1` (stereo not drawn), for which the displacement is 24.3%.

For the compound `O=C(O)c1ccc(NS(=O)(=O)c2ccc(C(=O)Nc3ccccc3)cc2)cc1`, the displacement was -5.7%.

In the case of `CCOC(=O)c1[nH]c2ccccc2c1NC(=O)c1ccc(S(=O)(=O)N2CCCCC2)cc1`, the displacement was -3.4%.

For the compound `CCN1C(=C(C#N)C#N)C=Cc2ccccc21`, the displacement was 8.2%.

With `Cc1cccc(N2CCN(C(=O)c3ccc(NC(=O)C4CCCO4)cc3)CC2C)c1` (stereo not drawn), the displacement is 1.8%.

Turning to `Cc1[nH]c2ccccc2c1CCNC(=O)c1ccc2c(c1[N+](=O)[O-])C(=O)c1ccccc1C2=O`, the displacement was 22.7%.

Turning to `Cc1ccc(-n2ncc3c(NNC(=O)c4ccco4)ncnc32)cc1C`, the displacement was 3%.

Regarding `CCn1c(SC(C)C(=O)O)nnc1-c1cccnc1` (stereo not drawn), the displacement was -1.4%.

`CC(NC(=O)C1CCCN(S(=O)(=O)c2cccs2)C1)c1ccccc1` (stereo not drawn): the displacement is 0.2%.

Take `CC1=C(C#N)c2nc(N)c(C#N)c(C)c2/C1=C\c1ccc(OCC(=O)O)c(Cl)c1`: the displacement was 0%.

Take `O=c1cc(-c2ccccc2)[nH]n1-c1ccc([N+](=O)[O-])cc1`: the displacement is -0.2%.

`Cc1ccc(S(=O)(=O)N2CCN(C(=O)c3cccs3)CC2)cc1C`: the displacement is -2%.

Turning to `COc1ccc(-c2nc(CN3CCN(Cc4cccc(F)c4)CC3)c(C)o2)cc1`, the displacement was 13.6%.

With `Cc1ccc(-n2nnc3c(=O)n(CC(=O)NCC4CCCO4)cnc32)cc1` (stereo not drawn), the displacement was -0.3%.

Regarding `CCOC(=O)C1(S(=O)(=O)c2ccc(Cl)cc2)CCN(Cc2ccc(C)cc2)CC1`, the displacement was -0.2%.

In the case of `COc1ccccc1N(CC(=O)NCCSc1ccc(Cl)cc1)S(C)(=O)=O`, the displacement is -0.3%.

In the case of `Nc1c(O)ccc2c1C(=O)c1ccccc1C2=O`, the displacement was 14.9%.

With `O=C(CCC1CCCC1)N1CCN(C(=O)c2ccco2)CC1`, the displacement was -6%.

With `COC(=O)c1ccc2c(c1O)C(=O)c1ccccc1C2=O`, the displacement is 71.8% (active).

As for `CN1C(=O)NC(c2cccc([N+](=O)[O-])c2)C2=C1CCCC2=O` (stereo not drawn), the displacement was 3%.

Take `COc1ccc(CCn2c(N)c(C(=O)NCc3ccco3)c3nc4ccccc4nc32)cc1OC`: the displacement is -1.3%.

In the case of `Cc1nn(C)c(Oc2cccc(C(F)(F)F)c2)c1C=O`, the displacement is -3.5%.

In the case of `CCN(CC)CCOC(=O)c1ccc(N/C=C(/C#N)c2nc(-c3ccc4c(c3)OCO4)cs2)cc1`, the displacement was 2.3%.

Regarding `Cc1ccc(NC(=O)CCC(=O)OCc2ccc(Br)cc2)cc1`, the displacement was 1.1%.

`CCc1nnc(NS(=O)(=O)c2ccc(NC(=S)NC(=O)/C=C/c3ccc([N+](=O)[O-])cc3)cc2)s1`: the displacement is 12.8%.

Take `CC1CCc2onc(C(=O)NCc3ccco3)c2C1` (stereo not drawn): the displacement is 3.6%.

As for `COCCNC(=S)N(CCc1c(C)[nH]c2ccc(C)cc12)Cc1ccco1`, the displacement is 1.4%.

With `CN1CCN(C(=O)c2cn(-c3ccccc3)nc2-c2cccnc2)CC1`, the displacement is -0.3%.

`CCOCCCNc1nc2c(C)cccn2c(=O)c1/C=C1\SC(=S)N(C(C)CC)C1=O` (stereo not drawn): the displacement is 53.2% (active).

Regarding `CC(C)(C)c1ccc(C(CC(=O)O)NC(=O)Cc2ccccc2)cc1` (stereo not drawn), the displacement was 1.2%.

`CC(NC(=O)C(=O)c1cn(CC(=O)N2CCOCC2)c2ccccc12)c1ccccc1` (stereo not drawn): the displacement is 1.9%.

As to `O=C(COC(=O)c1ccc2c(c1Cl)C(=O)c1ccccc1C2=O)NC1CCCCC1`, the displacement was -2.2%.

As to `CCCn1c(=C(C#N)C#N)s/c(=C2\C=Cc3ccccc3N2CC)c1=O`, the displacement was 65.1% (active).

Take `Cc1c2cc(O)c(=O)cc-2oc2cc(O)c(O)cc12`: the displacement was 70.1% and 99.1%.

Regarding `CC(=O)c1ccc(NC(=O)CCNS(=O)(=O)c2ccccc2F)cc1`, the displacement was -1.6%.

With `O=C(Nc1ccc(Br)cc1)c1ccc(N2C(=O)C3CC=C(Cl)CC3C2=O)cc1` (stereo not drawn), the displacement was -0.2%.

Consider `CCOC(=O)N/N=C\c1ccc(OC(=O)c2ccc3c(c2)OCO3)cc1`, for which the displacement was 1.3%.

As to `CN1C(=O)NC(c2ccccc2[N+](=O)[O-])C2=C1CC(C)(C)CC2=O` (stereo not drawn), the displacement is 4.2%.

For `C=CCNC(=S)Nc1ccc2nsnc2c1`, the displacement was 52.1% (active).

Take `COc1cc(OC)c(OC)cc1CN1CCCC(C(=O)c2sccc2C)C1` (stereo not drawn): the displacement is -6.6%.

`CCOC(=O)c1sc(=S)n(CC)c1N`: the displacement is -0.9%.

In the case of `CCOC(=O)C(C(=O)OCC)c1cc(Br)c2noc3c2c1C(=O)c1ccccc1-3`, the displacement is 102% (active).

For `O=C(NCc1ccccc1)c1cc(-c2cccs2)on1`, the displacement was -1.2%.

Turning to `COC(=O)C(C(=O)OC)C(c1ccccc1)C(C(=O)c1ccccc1)[N+](=O)[O-]` (stereo not drawn), the displacement is 2%.

On to `COc1ccc(CCn2c(N)c(C(=O)NCc3ccco3)c3nc4ccccc4nc32)cc1`, for which the displacement is 57.5% (active).

`CCOCCCNc1nc2c(C)cccn2c(=O)c1/C=C1\SC(=S)N(CC(C)C)C1=O`: the displacement was -1.2%.

On to `O=c1[nH]c(-c2ccc3c(c2)OCO3)nc2c1sc(=S)n2-c1ccccc1`, for which the displacement was 1.9%.

Regarding `CCN(CC)CCOC(=O)c1ccc(N/C=C(/C#N)c2nc(-c3ccc(OC)cc3)cs2)cc1`, the displacement was 8.3%.

Regarding `CCC(NC(=O)CCc1c(C)c2cc3c(C)c(C)oc3cc2oc1=O)C(=O)N[C@@H](Cc1ccccc1)C(=O)O` (stereo partly drawn), the displacement is 34.5%.

Regarding `C=CCc1cccc2cc(C(=O)Nc3ccc(F)cc3)c(=O)oc12`, the displacement was 5.1%.

Regarding `CN(C)C(=O)c1ccc2c(c1[N+](=O)[O-])C(=O)c1ccccc1C2=O`, the displacement is 60.6% (active).

Regarding `Cc1ccccc1Nc1nc(-c2sc(NC(=O)c3ccccc3)nc2C)cs1`, the displacement was -5.4%.

On to `CC(C)(C)c1nnc(N/N=C/c2ccc(O)cc2)n(N)c1=O`, for which the displacement is 18.4%.

For the compound `CC(C)(C)C(=O)Nc1ccc(C(=O)Nc2cccc(Oc3ccc(C(=O)O)c(C(=O)O)c3)c2)cc1`, the displacement is 24%.

In the case of `O=C(C1CCN(S(=O)(=O)c2ccc(F)cc2)CC1)N1CC=C(c2ccccc2)CC1`, the displacement was 3%.

For the compound `CCN1CCN(c2cc(N3CCN(C(=O)c4ccco4)CC3)c3c4c(onc24)-c2ccccc2C3=O)CC1`, the displacement is 51.9%.

In the case of `Cc1ccc(/C=c2\s/c(=C(/C#N)C(=O)N3CCCC3)n(Cc3ccco3)c2=O)s1`, the displacement is -3%.

Take `CCc1nnc(NS(=O)(=O)c2ccc(NC(=S)NC(=O)/C=C/c3ccc(OC)cc3)cc2)s1`: the displacement is 51.9% (active).

With `COc1cc(OC)c(-c2c3cc(O)c(=O)cc-3oc3cc(O)c(O)cc23)cc1OC`, the displacement was 48%.

Take `COc1ccc(C(CNC(=O)C(C)c2ccc3cc(OC)ccc3c2)N(C)C)cc1` (stereo not drawn): the displacement is 5.2%.

Turning to `O=C(Nc1ccc(S(=O)(=O)N2CCOCC2)cc1)c1ccc(F)cc1`, the displacement was 10.6%.
